Source: the supplement of paper PMC11060735
Counter-ions that a name gives are not always drawn. Screen size: about 1,800 compounds; about 50 (3%) showed activity. The entries come from a sample that favours actives as a whole.

Each molecule was assayed on mouse p16Ink4a+/- lung fibroblasts (INKBRITE, bleomycin-injured) (assay: percentage of GFP+ (p16Ink4a+) fibroblasts among all cells in well; higher = less depletion of p16Ink4a+ cells, active = 20 or less). Details: 1 µM; 3 days.

SMILES | percentage of GFP+
CC(=O)Nc1ccc(C(=O)Nc2ccccc2N)cc1 [Tacedinaline] | 34.9% (inactive)
Cn1cc(C2=C(c3cn(CCCSC(=N)N)c4ccccc34)C(=O)NC2=O)c2ccccc21 | 58.4% (inactive)
NC(=S)N/N=C/c1ncccc1N [Triapine] | 17.4% (active)
CCNC1=N[C@@H]2[C@@H](O)[C@H](O)[C@@H](CO)O[C@@H]2S1 [Thiamet G] | 56.9% (inactive)
Clc1cccc(Cl)c1NC1=NCCN1 [Clonidine] | 51.5% (inactive)
CCCCCCCCCCCC1=C(O)C(O)=CC(=O)C1=O [Embelin] | 51.4% (inactive)
Nc1cccc2c1CN(C1CCC(=O)NC1=O)C2=O (centres undefined) [Lenalidomide] | 46% (inactive)
C[C@H](Cn1cnc2c(N)ncnc21)OCP(=O)(O)O [Tenofovir] | 36.4% (inactive)
N#CC1(c2ccc(NC(=O)c3cccnc3NCc3ccncc3)cc2)CCCC1 [Apatinib] | 28% (inactive)
CCCOc1ccc(C(=O)OCCN(CC)CC)cc1N [Proparacaine] | 37.1% (inactive)
Nc1ccccc1NC(=O)c1ccc(CNC(=O)OCc2cccnc2)cc1 [Entinostat] | 32% (inactive)
Nc1ccn([C@@H]2O[C@H](CO)[C@@H](O)[C@H]2O)c(=O)n1 [Cytidine] | 48.9% (inactive)
Nc1ccn([C@@H]2O[C@H](CO)[C@@H](O)C2(F)F)c(=O)n1 [Gemcitabine] | 17.1% (active)
C=CC/N=C1\C(=O)C=C2NC(=O)/C(C)=C/C=C\[C@H](OC)[C@@H](OC(N)=O)/C(C)=C/[C@H](C)[C@@H](O)[C@@H](OC)C[C@H](C)CC1=C2O [Tanespimycin] | 11.8% (active)
O=C(O)CCNC(=O)c1ccccc1 [Betamipron] | 46% (inactive)
COC(=O)c1ccc2c(/C(=N/c3ccc(N(C)C(=O)CN4CCN(C)CC4)cc3)c3ccccc3)c(O)[nH]c2c1 [Nintedanib] | 25.4% (inactive)
C=CCNC(N)=S [Allylthiourea] | 35% (inactive)
Cc1cccc(CC(=O)N2CCc3c2ccc(-c2cn(C)c4ncnc(N)c24)c3F)n1 | 45% (inactive)
Cn1cnc2c(F)c(Nc3ccc(Br)cc3F)c(C(=O)NOCCO)cc21 | 44.7% (inactive)
CO[C@H]1/C=C\C=C(/C)C(=O)NC2=CC(=O)/C(=N\CCN(C)C)C(=C2O)C[C@@H](C)C[C@H](OC)[C@H](O)[C@@H](C)/C=C(\C)[C@@H]1OC(N)=O [Alvespimycin] | 12.4% (active)
Cc1c(CN2CCN(C(=O)[C@H](C)O)CC2)sc2c(N3CCOCC3)nc(-c3cnc(N)nc3)nc12 | 34.5% (inactive)
CO[C@H]1C[C@@H]2CC[C@@H](C)[C@@](O)(O2)C(=O)C(=O)N2CCCC[C@H]2C(=O)O[C@H]([C@H](C)C[C@@H]2CC[C@@H](O)[C@H](OC)C2)CC(=O)[C@H](C)/C=C(\C)[C@@H](O)[C@@H](OC)C(=O)[C@H](C)C[C@H](C)/C=C/C=C/C=C/1C [Rapamycin] | 37.8% (inactive)
CS(=O)(=O)N1CCN(Cc2cc3nc(-c4cccc5[nH]ncc45)nc(N4CCOCC4)c3s2)CC1 | 36.8% (inactive)

SMILES | percentage of GFP+
COc1cc(OC)c(/C=C/S(=O)(=O)Cc2ccc(OC)c(NCC(=O)O)c2)c(OC)c1 [Rigosertib] | 27.9% (inactive)
CCOC(=O)N1CCC(=C2c3ccc(Cl)cc3CCc3cccnc32)CC1 [Loratadine] | 54.5% (inactive)
CC(C)c1ccccc1Cc1cc(C(=O)Nc2ccc(S(=O)(=O)c3ccccc3C(C)(C)C)cc2)c(O)c(O)c1O | 16.4% (active)
CC(=O)Oc1cc2c(s1)CCN(C(C(=O)C1CC1)c1ccccc1F)C2 (centres undefined) [Prasugrel] | 49.3% (inactive)
NC(Cc1c[nH]c2ccc(O)cc12)C(=O)O (centres undefined) [5-hydroxytryptophan (5-HTP)] | 41.1% (inactive)
O=C(Nc1cc(C(F)(F)F)cc(C(F)(F)F)c1)c1cc(Cl)ccc1O | 42.4% (inactive)
O=C(O)c1cc(-c2ccccc2)nc2ccccc12 [Cinchophen] | 46.7% (inactive)
COc1cc(-c2ncn(/C=C\C(=O)OC(C)C)n2)cc(C(F)(F)F)c1 | 14.1% (active)
N#Cc1ccc2[nH]c(O)c(-c3ccc(CN4CCOCC4)cn3)c2c1 | 40.8% (inactive)
CC(C)n1c(/C=C/[C@@H](O)C[C@@H](O)CC(=O)O)c(-c2ccc(F)cc2)c2ccccc21 [Fluvastatin] | 19.7% (active)
Cn1cc(/C=C/C(=O)c2cccc(F)c2)cc1/C=C/C(=O)NO | 54% (inactive)
CCN(CC)CCCC(C)Nc1c2ccc(Cl)cc2nc2ccc(OC)cc12 (centres undefined) [Quinacrine] | 46.6% (inactive)
CN1CC[C@@H](c2c(O)cc(O)c3c(=O)cc(-c4ccccc4Cl)oc23)[C@@H]1CO | 20.2% (inactive)
C[C@@H]1CN(CC(=O)Nc2ccc3c(c2)Cc2cccc(-c4cc(=O)cc(N5CCOCC5)o4)c2S3)C[C@H](C)O1 | 44.7% (inactive)
O=C(NC1CCOCC1)c1ccc(-c2cc(-c3c[nH]nc3-c3ccccn3)ccn2)cc1 | 40.4% (inactive)
CC(C)Cc1ccc(C(C)C(=O)O)cc1 (racemic) | 48.8% (inactive)
COc1cc2nccc(Oc3ccc(NC(=O)C4(C(=O)Nc5ccc(F)cc5)CC4)cc3)c2cc1OC [Cabozantinib] | 29.6% (inactive)
CCCc1cc(C)nc(O)c1CNC(=O)c1cc(-c2ccc(N3CCN(C(C)C)CC3)nc2)cc2c1cnn2C(C)C | 39.6% (inactive)
CNCC[C@H](Oc1cccc2ccccc12)c1cccs1 [Duloxetine] | 33.8% (inactive)
CC(C)(C)c1cnc(CSc2cnc(NC(=O)C3CCNCC3)s2)o1 | 28.7% (inactive)
CCCCCOC(=O)Nc1nc(=O)n([C@@H]2O[C@H](C)[C@@H](O)[C@H]2O)cc1F [Capecitabine] | 40.5% (inactive)
CCn1cc(C(=O)O)c(=O)c2cc(F)c(N3CCNC(C)C3)c(F)c21 (centres undefined) [Lomefloxacin] | 44% (inactive)
CC(C)C[C@H](NC(=O)[C@H](CCc1ccccc1)NC(=O)CN1CCOCC1)C(=O)N[C@@H](Cc1ccccc1)C(=O)N[C@@H](CC(C)C)C(=O)[C@@]1(C)CO1 [Carfilzomib] | 4.67% (active)

SMILES | percentage of GFP+
CN1CC[C@H](c2c(O)cc(O)c3c(=O)cc(-c4ccccc4Cl)oc23)[C@H](O)C1 [Flavopiridol] | 4.28% (active)
COc1ccccc1N1CCN(CCN2C(=O)CC3(CCCC3)CC2=O)CC1 [Bmy 7378 Dihydrochloride] | 43.4% (inactive)
Cc1nc(-c2ccc(OCC(C)C)c(C#N)c2)sc1C(=O)O [Febuxostat] | 42.1% (inactive)
Cn1c(=O)n(-c2ccc(C(C)(C)C#N)cc2)c2c3cc(-c4cnc5ccccc5c4)ccc3ncc21 [Dactolisib] | 36% (inactive)
Cc1cc(Nc2cc(CN3CCOCC3)c3nc(C)c(Cc4ccc(Cl)cc4F)n3n2)[nH]n1 | 43.7% (inactive)
COc1ccc(-c2ccc3ncc4c(c3c2)n(-c2ccc(N3CCNCC3)c(C(F)(F)F)c2)c(=O)n4C)cn1 | 10.6% (active)
CCN1/C(=C/C(C)=O)Sc2ccc(OC)cc21 | 50.3% (inactive)
CCOC(=O)[C@H](CCc1ccccc1)N[C@H]1CS[C@H](c2cccs2)CN(CC(=O)O)C1=O [Temocapril] | 45.2% (inactive)
CO/N=C(/C(=O)N[C@@H]1C(=O)N2C(C(=O)O)=C(CSC(=O)c3ccco3)CS[C@H]12)c1csc(N)n1 [Ceftiofur HCl] | 39.5% (inactive)
C=C(c1ccc(C(=O)O)cc1)c1cc2c(cc1C)C(C)(C)CCC2(C)C [Bexarotene] | 46% (inactive)
CC(C)(C)C(=O)OCOP(=O)(COCCn1cnc2c(N)ncnc21)OCOC(=O)C(C)(C)C [Adefovir Dipivoxil] | 19.4% (active)
N#C/C(=C\c1ccc(O)c(O)c1)C(=O)NCc1ccccc1 [Tyrphostin Ag 490] | 42.9% (inactive)
Cc1nc(O)c(C#N)cc1-c1ccncc1 [Milrinone] | 37.8% (inactive)
CC(=O)c1cc([N+](=O)[O-])c(Sc2cccc(Cl)c2Cl)s1 | 41.2% (inactive)
CC(=O)N1CCN(CCOc2ccc(C3CCN(C4=Nn5c(nnc5C(F)(F)F)CC4)CC3)cc2)CC1 | 43.8% (inactive)
COC1=C2C[C@@H](C)C[C@H](OC)[C@H](O)[C@@H](C)/C=C(\C)[C@H](OC(N)=O)[C@@H](OC)/C=C/C=C(\C)C(=O)/N=C(/C=C1O)C2=O [Geldanamycin] | 13.5% (active)
O=C(/C=C\n1cnc(-c2cc(C(F)(F)F)cc(C(F)(F)F)c2)n1)N1CC(F)(F)C1 | 24.1% (inactive)
CCOc1nc2cccc(C(=O)OC(C)OC(=O)OC3CCCCC3)c2n1Cc1ccc(-c2ccccc2-c2nn[nH]n2)cc1 (centres undefined) [Candesartan Cilextil] | 44.8% (inactive)
CC(C)(C)c1ccc(C(=O)CCCN2CCC(OC(c3ccccc3)c3ccccc3)CC2)cc1 [Ebastine] | 56.5% (inactive)
COC(=O)[C@]12CCC(C)(C)C[C@@H]1[C@@H]1C(=O)C=C3[C@]4(C)C=C(C#N)C(=O)C(C)(C)[C@@H]4CC[C@@]3(C)[C@]1(C)CC2 [Bardoxolone Methyl] | 5.23% (active)
CCCCc1nc2cc(/C=C/C(=O)NO)ccc2n1CCN(CC)CC [Pracinostat] | 24.8% (inactive)
O=C(O)CCCc1c[nH]c2ccccc12 [3-Indolebutyric Acid] | 48.2% (inactive)
CCC(CC)CC1(C(=O)Nc2ccccc2SC(=O)C(C)C)CCCCC1 [Dalcetrapib] | 37.6% (inactive)
